For one compound, inhibition results are on record in ChEMBL document CHEMBL1961873, “Compounds: GSK PKIS; Assays: Nanosyn kinase panel” (2012).

Usually inhibition stands for the relative decrease from the control value, in per cent.

Assay [1] has as its target Sphingosine kinase 1 (Homo sapiens) (UniProt Q9NYA1). The conditions noted are these: at 1 µM.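 Further: mean SPHK1 inhibition value reported from the GSK PKIS kinase panel screen.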
Assay [2] addresses T1, Sphingosine kinase 2 (Homo sapiens) (UniProt Q9NRA0).
T1 sequence (whole entry): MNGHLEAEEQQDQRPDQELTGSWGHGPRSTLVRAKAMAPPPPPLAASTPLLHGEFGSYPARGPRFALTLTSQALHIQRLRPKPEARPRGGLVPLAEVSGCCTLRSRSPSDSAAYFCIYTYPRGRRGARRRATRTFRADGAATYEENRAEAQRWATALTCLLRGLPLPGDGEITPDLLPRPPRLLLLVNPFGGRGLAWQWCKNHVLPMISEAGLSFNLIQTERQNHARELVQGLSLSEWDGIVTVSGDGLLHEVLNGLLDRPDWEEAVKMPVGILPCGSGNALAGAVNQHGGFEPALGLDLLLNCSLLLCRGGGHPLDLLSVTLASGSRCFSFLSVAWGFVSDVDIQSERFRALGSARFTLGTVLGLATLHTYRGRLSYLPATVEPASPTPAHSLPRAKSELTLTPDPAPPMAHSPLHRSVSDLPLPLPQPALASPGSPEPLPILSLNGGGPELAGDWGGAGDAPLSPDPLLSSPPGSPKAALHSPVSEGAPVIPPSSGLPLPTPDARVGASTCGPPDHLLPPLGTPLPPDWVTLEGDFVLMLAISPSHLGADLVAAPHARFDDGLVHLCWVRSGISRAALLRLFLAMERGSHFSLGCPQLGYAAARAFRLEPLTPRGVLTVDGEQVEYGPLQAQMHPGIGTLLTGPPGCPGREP
Particulars: at 0.1 µM.

Assay [3] has as its target T1, Sphingosine kinase 2 (Homo sapiens). Particulars: at 1 µM.
Assay [4] addresses Casein kinase II subunit alpha (Homo sapiens) (UniProt P68400). Particulars: at 0.1 µM.
The target is the same in assay [5]. The conditions noted are these: at 1 µM.
The target of assay [6] is T2, Inhibitor of nuclear factor kappa-B kinase subunit alpha (Homo sapiens) (UniProt O15111).
T2 sequence (whole entry): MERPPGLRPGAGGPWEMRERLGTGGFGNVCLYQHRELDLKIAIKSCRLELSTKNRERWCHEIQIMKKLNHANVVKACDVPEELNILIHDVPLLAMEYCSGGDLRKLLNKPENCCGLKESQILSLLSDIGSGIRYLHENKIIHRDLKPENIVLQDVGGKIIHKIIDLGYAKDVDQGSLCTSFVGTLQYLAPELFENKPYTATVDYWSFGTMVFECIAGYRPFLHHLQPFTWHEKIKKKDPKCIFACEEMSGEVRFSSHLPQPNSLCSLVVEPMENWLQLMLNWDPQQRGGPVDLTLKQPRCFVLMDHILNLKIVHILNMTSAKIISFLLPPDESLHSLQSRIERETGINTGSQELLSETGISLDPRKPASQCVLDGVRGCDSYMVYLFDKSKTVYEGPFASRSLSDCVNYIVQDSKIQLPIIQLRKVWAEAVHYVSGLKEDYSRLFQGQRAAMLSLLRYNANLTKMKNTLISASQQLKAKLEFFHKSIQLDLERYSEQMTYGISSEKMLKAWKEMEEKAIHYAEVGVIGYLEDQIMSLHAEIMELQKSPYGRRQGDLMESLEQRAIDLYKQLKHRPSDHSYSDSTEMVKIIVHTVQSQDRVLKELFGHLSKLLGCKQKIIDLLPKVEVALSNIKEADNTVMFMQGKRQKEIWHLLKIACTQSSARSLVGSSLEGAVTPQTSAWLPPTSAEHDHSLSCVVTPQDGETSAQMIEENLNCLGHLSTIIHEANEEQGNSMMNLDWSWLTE
Particulars: at 0.1 µM.

Assay [7] concerns the target T2, Inhibitor of nuclear factor kappa-B kinase subunit alpha (Homo sapiens). Particulars: at 1 µM.
Assay [8] has as its target T3, Inhibitor of nuclear factor kappa-B kinase subunit beta (Homo sapiens) (UniProt O14920).
T3 sequence (whole entry): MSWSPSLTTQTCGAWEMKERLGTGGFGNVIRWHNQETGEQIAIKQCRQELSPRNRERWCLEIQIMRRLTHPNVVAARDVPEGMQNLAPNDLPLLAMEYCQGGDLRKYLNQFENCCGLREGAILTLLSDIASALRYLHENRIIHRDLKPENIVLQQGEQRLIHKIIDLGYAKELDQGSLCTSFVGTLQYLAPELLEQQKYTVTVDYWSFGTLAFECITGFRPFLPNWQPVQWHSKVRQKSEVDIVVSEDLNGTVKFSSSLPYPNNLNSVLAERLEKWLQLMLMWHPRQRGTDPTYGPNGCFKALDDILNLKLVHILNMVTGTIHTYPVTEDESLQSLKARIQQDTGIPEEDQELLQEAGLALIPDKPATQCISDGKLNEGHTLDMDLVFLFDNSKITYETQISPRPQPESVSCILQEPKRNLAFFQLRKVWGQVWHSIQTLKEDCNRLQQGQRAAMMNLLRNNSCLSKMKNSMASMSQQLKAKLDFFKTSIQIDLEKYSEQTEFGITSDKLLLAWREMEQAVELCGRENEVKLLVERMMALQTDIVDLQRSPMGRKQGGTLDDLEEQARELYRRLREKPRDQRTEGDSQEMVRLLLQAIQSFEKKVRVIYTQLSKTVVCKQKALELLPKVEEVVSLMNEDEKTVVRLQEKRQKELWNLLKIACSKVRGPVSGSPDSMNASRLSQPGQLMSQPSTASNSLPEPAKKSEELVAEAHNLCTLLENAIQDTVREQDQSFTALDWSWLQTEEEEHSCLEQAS
Particulars: at 0.1 µM.

Assay [9] concerns the target T3, Inhibitor of nuclear factor kappa-B kinase subunit beta (Homo sapiens). Particulars: at 1 µM.
Assay [10] addresses T4, Inhibitor of nuclear factor kappa-B kinase subunit epsilon (Homo sapiens) (UniProt Q14164).
T4 sequence (whole entry): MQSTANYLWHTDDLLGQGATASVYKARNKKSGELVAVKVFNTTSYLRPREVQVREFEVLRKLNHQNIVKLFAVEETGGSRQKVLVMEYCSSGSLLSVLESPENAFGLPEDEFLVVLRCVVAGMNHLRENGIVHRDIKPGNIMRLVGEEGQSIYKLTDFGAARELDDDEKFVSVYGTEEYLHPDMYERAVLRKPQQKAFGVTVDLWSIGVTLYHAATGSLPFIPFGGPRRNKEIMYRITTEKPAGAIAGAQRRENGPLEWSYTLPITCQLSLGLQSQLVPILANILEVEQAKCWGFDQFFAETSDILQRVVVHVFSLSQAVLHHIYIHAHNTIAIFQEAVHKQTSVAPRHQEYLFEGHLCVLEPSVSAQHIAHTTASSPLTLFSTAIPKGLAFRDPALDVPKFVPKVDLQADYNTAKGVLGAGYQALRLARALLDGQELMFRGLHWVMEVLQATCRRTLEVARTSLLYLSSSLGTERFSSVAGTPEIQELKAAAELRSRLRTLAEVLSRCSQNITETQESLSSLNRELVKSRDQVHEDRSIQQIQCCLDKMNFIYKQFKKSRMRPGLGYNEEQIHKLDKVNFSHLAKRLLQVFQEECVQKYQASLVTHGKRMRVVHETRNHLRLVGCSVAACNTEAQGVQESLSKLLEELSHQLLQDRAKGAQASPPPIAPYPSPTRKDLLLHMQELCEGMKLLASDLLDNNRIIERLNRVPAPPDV
Particulars: at 0.1 µM.

Assay [11] addresses T4, Inhibitor of nuclear factor kappa-B kinase subunit epsilon (Homo sapiens). Particulars: at 1 µM.
The target in assay [12] is T5, Serine/threonine-protein kinase Nek1 (Homo sapiens) (UniProt Q96PY6).
T5 sequence (whole entry): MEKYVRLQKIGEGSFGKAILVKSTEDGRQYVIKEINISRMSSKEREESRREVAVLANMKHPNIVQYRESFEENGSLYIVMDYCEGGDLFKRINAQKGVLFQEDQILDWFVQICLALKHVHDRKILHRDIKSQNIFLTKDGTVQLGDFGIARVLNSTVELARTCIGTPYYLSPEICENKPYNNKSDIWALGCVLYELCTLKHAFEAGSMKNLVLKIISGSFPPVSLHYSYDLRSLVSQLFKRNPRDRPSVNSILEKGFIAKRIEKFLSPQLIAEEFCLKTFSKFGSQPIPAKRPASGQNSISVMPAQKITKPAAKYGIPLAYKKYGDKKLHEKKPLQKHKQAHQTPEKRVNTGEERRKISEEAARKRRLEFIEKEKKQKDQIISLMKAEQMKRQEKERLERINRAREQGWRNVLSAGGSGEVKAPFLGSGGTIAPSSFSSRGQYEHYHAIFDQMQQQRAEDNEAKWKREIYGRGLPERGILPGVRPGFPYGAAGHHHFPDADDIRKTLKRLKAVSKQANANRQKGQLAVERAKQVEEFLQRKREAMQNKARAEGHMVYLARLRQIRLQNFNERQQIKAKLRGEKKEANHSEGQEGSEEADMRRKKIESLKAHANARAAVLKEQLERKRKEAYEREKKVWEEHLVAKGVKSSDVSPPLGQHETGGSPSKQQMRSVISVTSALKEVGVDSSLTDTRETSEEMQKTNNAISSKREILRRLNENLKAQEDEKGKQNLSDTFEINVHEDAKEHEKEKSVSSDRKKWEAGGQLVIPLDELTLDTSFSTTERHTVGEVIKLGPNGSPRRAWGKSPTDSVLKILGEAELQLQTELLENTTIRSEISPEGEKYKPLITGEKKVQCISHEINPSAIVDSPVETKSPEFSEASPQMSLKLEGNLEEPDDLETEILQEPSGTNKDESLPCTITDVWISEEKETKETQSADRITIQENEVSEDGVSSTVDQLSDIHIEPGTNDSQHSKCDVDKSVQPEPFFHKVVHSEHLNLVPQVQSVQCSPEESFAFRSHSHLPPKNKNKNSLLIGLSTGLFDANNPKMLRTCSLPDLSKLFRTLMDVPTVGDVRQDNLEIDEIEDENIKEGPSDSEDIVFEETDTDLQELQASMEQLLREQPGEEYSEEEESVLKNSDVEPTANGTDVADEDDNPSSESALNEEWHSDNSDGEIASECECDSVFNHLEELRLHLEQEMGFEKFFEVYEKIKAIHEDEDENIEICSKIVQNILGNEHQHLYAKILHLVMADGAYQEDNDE
Particulars: at 0.1 µM.

Assay [13] deals with T5, Serine/threonine-protein kinase Nek1 (Homo sapiens). The conditions noted are these: at 1 µM.
For assay [14], the target named is T6, Serine/threonine-protein kinase Nek2 (Homo sapiens) (UniProt P51955).
T6 sequence (whole entry): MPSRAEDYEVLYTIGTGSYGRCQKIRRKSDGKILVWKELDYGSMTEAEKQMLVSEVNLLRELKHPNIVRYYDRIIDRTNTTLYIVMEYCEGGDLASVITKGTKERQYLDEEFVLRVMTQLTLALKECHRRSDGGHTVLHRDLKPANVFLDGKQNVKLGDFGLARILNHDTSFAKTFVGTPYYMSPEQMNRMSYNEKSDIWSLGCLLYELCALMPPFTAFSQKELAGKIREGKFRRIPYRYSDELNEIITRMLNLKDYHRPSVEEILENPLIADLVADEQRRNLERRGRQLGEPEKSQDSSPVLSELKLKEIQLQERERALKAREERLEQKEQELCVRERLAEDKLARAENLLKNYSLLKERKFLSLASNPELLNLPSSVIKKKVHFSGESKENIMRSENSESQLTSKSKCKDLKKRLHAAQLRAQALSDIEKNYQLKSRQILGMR
The conditions noted are these: at 0.1 µM.

The target of assay [15] is T6, Serine/threonine-protein kinase Nek2 (Homo sapiens). The conditions noted are these: at 1 µM.
The target of assay [16] is Serine/threonine-protein kinase Nek6 (Homo sapiens) (UniProt Q9HC98). Particulars: at 0.1 µM.
Chain of Serine/threonine-protein kinase Nek6 (Homo sapiens) (Q9HC98 whole entry): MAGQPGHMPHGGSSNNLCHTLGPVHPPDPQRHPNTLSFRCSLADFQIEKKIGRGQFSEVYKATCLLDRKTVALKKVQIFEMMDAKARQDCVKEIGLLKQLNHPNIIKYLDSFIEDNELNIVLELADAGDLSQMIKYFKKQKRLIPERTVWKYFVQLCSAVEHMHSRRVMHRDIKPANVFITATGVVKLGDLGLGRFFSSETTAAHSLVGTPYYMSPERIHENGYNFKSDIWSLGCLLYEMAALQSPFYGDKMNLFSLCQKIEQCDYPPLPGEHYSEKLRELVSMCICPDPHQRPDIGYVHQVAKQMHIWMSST
Assay [17] has the same target. The conditions noted are these: at 1 µM.
Assay [18] concerns the target Serine/threonine-protein kinase Nek7 (Homo sapiens) (UniProt Q8TDX7). The conditions noted are these: at 0.1 µM.
The target is the same in assay [19]. The conditions noted are these: at 1 µM.
For assay [20], the target named is T7, Serine/threonine-protein kinase Nek9 (Homo sapiens) (UniProt Q8TD19).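 Further: reported value is the mean percent inhibition of NEK9.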
T7 sequence (whole entry): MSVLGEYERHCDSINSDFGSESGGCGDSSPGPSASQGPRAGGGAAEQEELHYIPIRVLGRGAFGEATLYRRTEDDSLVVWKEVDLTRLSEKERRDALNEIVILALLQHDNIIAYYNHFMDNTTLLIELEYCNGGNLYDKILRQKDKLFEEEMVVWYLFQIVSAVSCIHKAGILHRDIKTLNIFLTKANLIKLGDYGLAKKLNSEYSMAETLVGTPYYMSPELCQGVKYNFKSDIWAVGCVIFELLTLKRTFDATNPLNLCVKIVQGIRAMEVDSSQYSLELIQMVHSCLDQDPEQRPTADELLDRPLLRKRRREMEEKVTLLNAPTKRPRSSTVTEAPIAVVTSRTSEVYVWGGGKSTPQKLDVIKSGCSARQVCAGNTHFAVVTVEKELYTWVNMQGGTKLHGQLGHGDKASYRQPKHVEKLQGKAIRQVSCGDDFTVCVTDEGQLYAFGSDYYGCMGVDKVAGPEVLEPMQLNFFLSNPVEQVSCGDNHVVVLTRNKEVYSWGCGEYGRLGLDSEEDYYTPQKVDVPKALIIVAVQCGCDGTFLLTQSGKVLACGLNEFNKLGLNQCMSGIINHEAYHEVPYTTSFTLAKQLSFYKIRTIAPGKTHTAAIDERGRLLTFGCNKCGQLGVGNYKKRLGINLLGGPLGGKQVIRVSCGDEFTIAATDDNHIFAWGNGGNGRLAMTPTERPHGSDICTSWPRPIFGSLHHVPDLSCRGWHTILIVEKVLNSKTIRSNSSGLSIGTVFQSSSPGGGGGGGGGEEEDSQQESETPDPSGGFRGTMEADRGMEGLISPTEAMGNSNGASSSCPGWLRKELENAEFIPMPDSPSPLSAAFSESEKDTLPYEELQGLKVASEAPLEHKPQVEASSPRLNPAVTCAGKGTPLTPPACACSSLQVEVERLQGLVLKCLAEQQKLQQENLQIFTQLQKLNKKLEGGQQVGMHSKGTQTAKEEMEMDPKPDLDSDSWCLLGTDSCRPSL
The conditions noted are these: at 0.1 µM.

SMILES strings stand for the structures.

Chain of Serine/threonine-protein kinase Nek7 (Homo sapiens) (Q8TDX7 whole entry, looked up): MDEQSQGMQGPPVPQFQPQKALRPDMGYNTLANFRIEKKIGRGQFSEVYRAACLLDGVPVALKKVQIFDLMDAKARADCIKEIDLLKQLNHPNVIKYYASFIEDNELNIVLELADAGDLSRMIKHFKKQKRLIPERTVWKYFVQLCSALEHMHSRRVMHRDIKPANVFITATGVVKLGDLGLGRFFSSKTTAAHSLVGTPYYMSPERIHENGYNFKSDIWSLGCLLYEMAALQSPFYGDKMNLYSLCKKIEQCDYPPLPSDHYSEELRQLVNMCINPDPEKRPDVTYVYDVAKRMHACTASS
Chain of Casein kinase II subunit alpha (Homo sapiens) (P68400 whole entry, looked up): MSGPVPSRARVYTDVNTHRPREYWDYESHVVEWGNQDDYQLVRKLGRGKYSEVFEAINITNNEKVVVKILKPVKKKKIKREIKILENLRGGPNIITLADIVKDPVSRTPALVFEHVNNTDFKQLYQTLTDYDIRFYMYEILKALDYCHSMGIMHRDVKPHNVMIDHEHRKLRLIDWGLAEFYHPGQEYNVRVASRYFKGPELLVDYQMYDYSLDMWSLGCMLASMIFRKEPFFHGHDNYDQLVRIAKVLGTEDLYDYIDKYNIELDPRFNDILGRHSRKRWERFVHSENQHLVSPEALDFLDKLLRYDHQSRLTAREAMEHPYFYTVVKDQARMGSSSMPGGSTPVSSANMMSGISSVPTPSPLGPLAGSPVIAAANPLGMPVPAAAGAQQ
Chain of Sphingosine kinase 1 (Homo sapiens) (Q9NYA1 whole entry): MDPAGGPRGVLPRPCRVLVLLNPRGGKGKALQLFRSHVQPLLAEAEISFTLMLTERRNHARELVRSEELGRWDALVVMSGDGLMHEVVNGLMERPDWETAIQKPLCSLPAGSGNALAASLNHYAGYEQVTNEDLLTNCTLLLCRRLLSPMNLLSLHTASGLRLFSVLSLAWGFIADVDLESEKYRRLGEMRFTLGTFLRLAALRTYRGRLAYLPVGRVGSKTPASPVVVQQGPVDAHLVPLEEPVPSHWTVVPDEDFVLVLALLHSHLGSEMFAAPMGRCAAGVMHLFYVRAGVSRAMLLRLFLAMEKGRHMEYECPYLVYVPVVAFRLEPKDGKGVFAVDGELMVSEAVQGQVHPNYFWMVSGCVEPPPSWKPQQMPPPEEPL

Consider `COc1cc(N2CCN(C(C)C)CC2)ccc1Nc1nc(Nc2ccc(F)cc2C(N)=O)c2cc[nH]c2n1`, for which the inhibition in assay [1] is 0.04%; in assay [2], -0.73%; in assay [3] it was -1.03%; in [4], 15.7%; in [5], 54.7%; in [6], 0.45%. The inhibition is -0.19% in assay [7]; 2.59% in assay [8]; 3.32% in [9]; 0.77% in [10]; 4.36% in [11]; 3.16% in [12]. The inhibition in [13] came to 11.2%; in [14], 3.34%; in assay [15], 2.89%; in assay [16], 2.32%; in assay [17] it was 5.57%; in assay [18], 2.07%. Further, the inhibition in [19] was found to be 7.1%; in assay [20], 4.13%.
